From ChEMBL document CHEMBL3433997, “St. Jude Leishmania screening dataset” (2016)

Experiments:
Type in all cases: functional
[1] = target: Solute carrier family 2, facilitated glucose transporter member 1 (Homo sapiens) (UniProt P11166); assay: ST_JUDE_LEISH: Cytotoxicity at 2uM final concentration against transgenic Leishmania Mexicana promastigotes LmGLUT1 that are glucose transport deficient and complemented with the human glucose transporter GLUT1. Activity is measured by DNA content using SYBR green in vitro
[2] = target: Hexose transporter 1 (Plasmodium falciparum) (UniProt O97467); assay: ST_JUDE_LEISH: Cytotoxicity at 2uM final concentration against transgenic Leishmania Mexicana promastigotes LmPfHT that are glucose transport deficient and complemented with the Plasmodium falciparum hexose transporter. Activity is measured by DNA content using SYBR green in vitro
[3] = target: Glucose transporter (Leishmania mexicana) (UniProt O61059); assay: ST_JUDE_LEISH: Cytotoxicity at 2uM final concentration against transgenic Leishmania Mexicana promastigotes LmGT2 that are glucose transport deficient and complemented with the L. Mexicana glucose transporter 2. Activity is measured by DNA content using SYBR green in vitro

Chain of Solute carrier family 2, facilitated glucose transporter member 1 (Homo sapiens) (P11166 whole entry): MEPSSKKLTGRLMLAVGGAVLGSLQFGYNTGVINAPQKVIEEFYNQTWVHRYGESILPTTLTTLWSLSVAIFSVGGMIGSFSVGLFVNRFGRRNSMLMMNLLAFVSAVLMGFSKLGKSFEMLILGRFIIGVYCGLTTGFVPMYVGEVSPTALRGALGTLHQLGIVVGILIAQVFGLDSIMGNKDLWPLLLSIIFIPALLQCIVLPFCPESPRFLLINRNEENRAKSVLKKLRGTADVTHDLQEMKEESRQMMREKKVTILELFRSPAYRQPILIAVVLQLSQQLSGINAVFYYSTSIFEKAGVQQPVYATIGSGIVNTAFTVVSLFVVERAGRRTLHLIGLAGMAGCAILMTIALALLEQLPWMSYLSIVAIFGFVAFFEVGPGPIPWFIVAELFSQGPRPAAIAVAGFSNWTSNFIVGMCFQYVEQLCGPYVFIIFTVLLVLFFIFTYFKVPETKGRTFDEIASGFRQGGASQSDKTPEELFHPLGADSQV

| Compound | inhibition [1] [%] | inhibition [2] [%] | inhibition [3] [%] |
| --- | --- | --- | --- |
| O=c1cc(NCCCCNCc2cccc(Br)c2)[nH]c2ccccc12 | 5.23 | 5.07 | 3.39 |
| O=C(NC1CC1)c1ccc(N2CCC(Cc3ccccc3)CC2)c([N+](=O)[O-])c1 | 0.6 | 0.86 | 3.45 |
| COc1ccc2nccc([C@@H](O)CN3CCC(NC(=O)/C=C/c4ccc(Cl)c(C(F)(F)F)c4)CC3)c2c1 | 5 | 4.74 | -1.23 |
| CC(C)(C)c1ccc(C(=O)NC2CCC(CCN3CCc4ccc(S(C)(=O)=O)cc4CC3)CC2)cc1C(F)(F)F (stereo unspecified) | 1.87 | 2.06 | 6.75 |
| CC(=O)NCCNCc1cccc(C(=O)NCc2cccc(C(F)(F)F)c2)c1 | 3.26 | 5.92 | 4.88 |
| CCOc1ccc2c(=NN=Cc3ccc(F)cc3)cc(C)[nH]c2c1 | 4.44 | 3.21 | 1.49 |
| Cc1cc(-c2ccc(NC(=O)N3CCc4cc(Cl)c(N5CCN(C)CC5)cc43)cc2)ccc1C#N | 78.1 | 77.2 | 81.7 |
| Cc1ccc(Cn2ncc(N3CCC(N)CC3)c(Cl)c2=O)cc1NC(=O)Nc1ccc(-c2ccccc2)cc1 | 14.2 | 12.3 | 11.9 |
| COc1cc2ncnc(Nc3ccc(OCc4ccccc4)c(I)c3)c2cc1OC | 1.41 | 0.71 | 1.33 |
| COc1ccccc1N1CCN(Cc2c(O)ccc3cc(Br)ccc23)CC1 | 5.54 | 4.31 | 6.16 |
| CCn1c(-c2ccccc2)cc2nnc3ccccc3c21 | 6.68 | 5.32 | 5.02 |
| CCn1c(SCC(=O)Nc2cc(C(F)(F)F)ccc2Cl)nc2ccccc2c1=O | 1.69 | 3.62 | 4.32 |
